Shown are actives, neighbours in structure and some others; about 0.9% of the full set was active somewhere.
SRC1 TRFRET art: flags TR-FRET format artefacts in PPARgamma SRC-1 recruitment agonist screen; TR-FRET detection artefact counter-screen, emission ratio; stronger effect = higher value; TR-FRET ratio at 8 µM; 99,000 compounds, 0.34% hits; AID 1051; in the data active means TR-FRET ratio above about 2300
PPARg SRC2 recr: agonists of SRC-2 recruitment by human PPARgamma. P37231. PPARgamma LBD-SRC-2 recruitment, biochemical. activation, % at 8 µM. 200,000 compounds, 0.34% hits. AID 1032; in the data active means activation above about 22%;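 further: 0% = vehicle and 100% = reference agonist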
Target sequence (P37231 whole entry, looked up, the tested form may be a part): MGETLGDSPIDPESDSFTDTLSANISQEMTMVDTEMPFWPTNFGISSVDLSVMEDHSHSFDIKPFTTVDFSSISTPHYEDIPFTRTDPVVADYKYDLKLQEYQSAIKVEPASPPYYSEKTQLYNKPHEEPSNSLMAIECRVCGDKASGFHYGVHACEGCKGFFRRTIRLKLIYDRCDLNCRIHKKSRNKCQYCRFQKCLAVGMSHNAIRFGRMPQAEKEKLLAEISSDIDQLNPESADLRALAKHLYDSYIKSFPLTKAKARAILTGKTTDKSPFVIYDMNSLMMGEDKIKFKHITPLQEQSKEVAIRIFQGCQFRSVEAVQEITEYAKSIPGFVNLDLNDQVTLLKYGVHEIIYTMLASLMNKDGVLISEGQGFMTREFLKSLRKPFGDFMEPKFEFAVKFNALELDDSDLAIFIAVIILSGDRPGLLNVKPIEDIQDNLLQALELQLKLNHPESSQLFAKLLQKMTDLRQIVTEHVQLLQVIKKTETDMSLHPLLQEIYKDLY
PPARg SRC-3 ag: promotes SRC-3 coactivator recruitment by human PPARgamma; P37231; 200,000 compounds, 0.26% hits; activation, % at 8 µM; biochemical PPARgamma/SRC-3 coactivator recruitment assay; in the data active means activation above about 23%;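 further: 0% = DMSO and 100% = reference agonist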
SRC3 TRFRET art: TR-FRET artefact, counter-screen to PPARgamma/SRC-3 agonist assay | PPARgamma/SRC-3 format; stronger effect = higher value | TR-FRET ratio at 8 µM | 99,000 compounds, 0.39% hits | AID 1048
PPARg SRC-1 ag: agonists of human PPARgamma SRC-1 coactivator recruitment; 200,000 compounds, 0.41% hits; P37231; PPARgamma-SRC-1 coactivator recruitment biochemical assay; activation, % at 8 µM; in the data active means activation above about 19%;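 further: 0% = DMSO and 100% = reference agonist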
TR-FRET SRC-2 ct: TR-FRET artefact, counter-screen to PPARgamma/SRC-2 agonist assay; stronger effect = higher value; TR-FRET ratio at 8 µM; 200,000 compounds, 0.4% hits
An asterisk follows results filed as active; . = no result given. Unless noted, no stated cut-off is given here; in the data, active means TR-FRET ratio above about 2000; inactive means the rest.

SMILES	SRC1 TRFRET art	PPARg SRC2 recr	PPARg SRC-3 ag	SRC3 TRFRET art	PPARg SRC-1 ag	TR-FRET SRC-2 ct
Cc1cc(C(=O)NP(=O)(N2CC(C)OC(C)C2)N2CC(C)OC(C)C2)c(C)n1C1CC1 (stereo not drawn)	1760	1	1	1598	-6	1567
Nc1c(C(=O)Nc2ccccc2)sc2nc3c(c(-c4ccco4)c12)CCC3	.	10	14	.	6	1681
O=C(Nc1ccc(F)cc1F)c1csc(-c2ccncc2)n1	1880	2	4	1707	4	1625
Cc1ccc(CN2CCN(Cc3ccc(OC(C)C)cc3)CC2CCO)o1 (stereo not drawn)	1584	-4	-2	1418	2	1596
O=C(c1ccc(Cl)cc1)c1cnc(-c2ccc(Cl)cc2)s1	.	-3	7	.	8	1525
CCOC(=O)CSC(=S)NC(=O)c1ccc(OC)cc1	2487*	15	12	2008	8	1985*
Cc1ccc(NC(=O)CSc2nnc(-c3ccc(S(=O)(=O)N4CCCC4)cc3)o2)cc1C	.	-11	1	.	21*	1464
Cc1ccc(S(=O)(=O)NCc2ccc3c(c2)cc(C)n3C)cc1	.	6	2	.	8	2007*
Cc1nc2ccc(NC(=O)c3ccc(Cl)c(S(=O)(=O)N(C)c4ccccc4)c3)cc2s1	1530	9	2	2532*	6	1835
Cc1ccc(NC(=O)CN(C)C(=S)NC2CC2)cc1	2119	6	2	1529	26*	1539
CN(C)S(=O)(=O)c1ccc(N2CCCC2)c(C(=O)Nc2nc3c(ccc4ccccc43)s2)c1	2112	10	7	2179*	2	2069*
CCOC(=O)c1c(NC(=S)Nc2ccc(OC)cc2)sc2c1CCC2	1583	8	1	1631	0	1599
CC(C(=O)Nc1ccc2c(c1)OCCO2)c1ccc([N+](=O)[O-])cc1 (stereo not drawn)	1602	0	5	2361*	-2	1717
N#Cc1ccc(/C=N/N=C(N)N)cc1	.	7	26*	.	3	1780
O=C(CSc1ccc2nnc(-c3ccc(Cl)cc3)n2n1)N1CCCc2ccccc21	1993	46*	0	1869	-1	3594*
COc1ccc(C(=O)Nn2c(SCC(=O)c3ccc(Cl)cc3)nc3ccccc3c2=O)cc1	.	5	7	.	-1	2000*
Cc1oc2ccc(OC(=O)COc3c(F)c(F)c(F)c(F)c3F)cc2c1C(=O)OC(C)C	1598	11	1	1635	12	2175*
COC(=O)c1cc(Cl)c(NC(=O)c2ccc(C(C)(C)C)cc2)cc1OC	.	8	20	.	5	1607
O=C(CCCn1c(=O)[nH]c2ccc(Br)cc2c1=O)NCc1ccc(Cl)cc1	3045*	9	-3	1575	31*	1480
CCOC(=O)c1c(NC(=O)C2=C(C)NC(=S)NC2c2ccc(C)cc2)sc(C)c1C (stereo not drawn)	2914*	3	2	1630	16	1494
FC(F)(F)c1ccc(Cl)c(N/N=C/c2ccc(N3CCOCC3)s2)c1	1899	4	4	1718	7	1574
Cc1ccc(-c2ccc(=O)n(CC(=O)NCc3ccc(F)cc3)n2)cc1	1593	1	2	1618	5	1480
C/C=C/C(=O)OCC(=O)Nc1cc(-c2cc(C)c(C)cc2C)nn1-c1ccccc1	1871	6	-1	1543	0	1500
O=C(Nc1nc(-c2cccs2)cs1)c1ccc(S(=O)(=O)N2CCCC2)cc1	.	0	4	.	-5	2064*
CN(C(=O)COc1ccccc1C(=O)NCCOc1ccccc1)c1ccccc1	2021	-1	-2	1570	0	1510
SMILES	SRC1 TRFRET art	PPARg SRC2 recr	PPARg SRC-3 ag	SRC3 TRFRET art	PPARg SRC-1 ag	TR-FRET SRC-2 ct
COc1ccc(N2CSC3=C(C#N)C(c4cccs4)CC(=O)N3C2)cc1 (stereo not drawn)	.	29*	39*	.	30*	2277*
COc1ccc(/C=C/C(=O)Nc2cc(S(=O)(=O)N3CCOCC3)ccc2C)cc1OC	1854	-13	-4	1531	0	1560
Cc1ccc2nc(-c3ccc(SCC(=O)N4CCc5ccccc54)nc3)[nH]c2c1	1724	-2	3	2738*	6	1365
CC1CC(C(F)(F)F)n2nc(C(=O)O)cc2N1 (stereo not drawn)	.	0	-15	.	-5	1390
COCCOC(=O)c1c(C)oc2ccc(OC(=O)COc3c(F)c(F)c(F)c(F)c3F)cc12	.	-8	-3	.	-5	1535
Cc1cccc(N2C(=O)CC(Sc3nc(-c4ccccc4)c4cc(Cl)ccc4n3)C2=O)c1 (stereo not drawn)	.	-2	-3	.	-1	2388*
COc1ccc(CNC(=O)COC(=O)c2ccc(Br)cc2)cc1	1834	1	2	1595	0	1403
OC(C#CCN1CCCC1)(c1ccccc1)c1cccc(F)c1 (stereo not drawn)	1858	26*	7	1768	1	1613
O=C(Nc1cccc(S(=O)(=O)NC2=NCCCCC2)c1)c1cc(-c2ccc(Cl)cc2)nc2ccccc12	2062	9	4	2132*	0	1927
CCSc1nnc(CSc2ncccn2)n1C	1798	4	3	1779	17	1547
COc1cc(Cl)c(C)cc1NC(=O)COC(=O)c1cc[n+]([O-])cc1	1654	6	-4	1455	0	1437
O=C(CSc1cccc[n+]1[O-])c1cc(Cl)ccc1Cl	1637	-1	9	1686	2	1665
COc1ccc(Cl)cc1NC(=O)Cn1c(NCCO)nc2ccccc21	1707	-1	2	1381	7	1549
O=C(NNS(=O)(=O)c1cccc(Cl)c1Cl)c1cccc(S(=O)(=O)N2CCOCC2)c1	1872	-1	3	1615	-1	1563
O=C(Cc1c(Cl)cccc1Cl)Nc1cccnc1	1921	-1	2	1353	6	1553
Cn1nnnc1SCC(=O)Nc1cc(S(=O)(=O)N2CCCC2)ccc1Cl	1762	15	1	1595	3	1756
CSc1ccccc1NC(=O)c1cc2ncc(Br)cn2n1	2400*	6	3	2070*	19	1853
COc1ccc(NC(=O)CSc2ccc3nnc(-c4cccnc4)n3n2)c(OC)c1	1713	-4	3	1465	4	1570
Cc1nc2ccc(-c3nc4ccc(N)cc4[nH]3)cc2[nH]1	2025	13	12	2163*	20	1684
O=C(c1cnc(-c2ccc(Cl)cc2)s1)c1ccc(Cl)cc1Cl	.	3	36*	.	12	1430
FC(F)(F)c1nnc2c(Sc3ccc(Cl)cc3)nc3ccccc3n12	.	9	3	.	32*	1457
CSc1ccc(/C=C/C(=O)c2ccc(NC(=O)C(C)C)cc2)cc1	.	8	0	.	-5	1546
COC(=O)c1sccc1NC(=O)c1ccc(Br)s1	.	10	14	.	43*	1947
O=C(CSc1cn(Cc2ccccc2)c2ccccc12)Nc1nccs1	.	1	-10	.	-2	3013*
